Data from PubChem BioAssay (NCI).
The panel holds about 79,000 compounds, 15% with a hit somewhere; the sample as a whole holds those more often. Rule as the data show it: active = growth inhibition above about 70%; inactive = the rest.

Experiments:
[1] = NCI Yeast Anticancer Drug Screen. Data for the rad50 strain (AID 155);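 also: 0% = growth of vehicle-only cultures of the same strain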; conditions: S. cerevisiae rad50 strain growth inhibition; at 50.0 µM; stronger effect = higher value
In short: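 DNA repair mutant yeast, compound exposure, growth read-out; inhibition is taken relative to vehicle.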

[2] = NCI Yeast Anticancer Drug Screen. Data for the mec2-1 strain (AID 157); conditions: S. cerevisiae mec2-1 strain, at 50.0 µM, stronger effect = higher value
In short: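 Growth inhibition is read against vehicle-treated controls after compound exposure of the mec2-1 yeast strain, which is defective in DNA damage repair or cell cycle control.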

[3] = NCI Yeast Anticancer Drug Screen. Data for the sgs1 mgt1 strain (AID 161);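 also: 0% = growth of cultures given vehicle only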; conditions: S. cerevisiae sgs1 mgt1 strain, at 50.0 µM, stronger effect = higher value
In short: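 Yeast cells carrying a defined DNA-repair defect were exposed to test compounds. Growth inhibition was measured relative to vehicle-treated controls.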

[4] = NCI Yeast Anticancer Drug Screen. Data for the cln2 rad14 strain (AID 165);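 also: 0% = growth equal to vehicle treated cultures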; conditions: S. cerevisiae cln2 rad14 strain, at 50.0 µM, stronger effect = higher value
In short: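 Growth inhibition, relative to vehicle-treated controls, is the read-out. The test organism is a yeast strain with defined genetic alterations, cln2 rad14.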

[5] = NCI Yeast Anticancer Drug Screen. Data for the bub3 strain (AID 167); conditions: S. cerevisiae bub3 mutant strain, at 50.0 µM, stronger effect = higher value
In short: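 In this screen, a yeast mutant lacking normal mitotic checkpoint function is challenged with compound. Relative growth versus vehicle gives the inhibition value.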

[6] = NCI Yeast Anticancer Drug Screen. Data for the mlh1 rad18 strain (AID 175); conditions: S. cerevisiae mlh1 rad18 strain growth inhibition; at 50.0 µM; stronger effect = higher value
In short: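 Cells of a genetically altered yeast strain, deficient in DNA damage repair, were treated with compound. Their growth was then compared with that of vehicle-treated cultures to give inhibition.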

Measured: growth inhibition

Cc1cc(Cl)ccc1NC(=O)/C(=N\NC(C)(C)C)C(C#N)c1nc(-c2ccc([N+](=O)[O-])cc2)cs1 (stereo unspecified)
inactive: [1] 23.8% | [2] 8.95% | [3] 3.85% | [4] 25.7% | [5] 4.25% | [6] -10.8%

CSc1nc(SC)c2c(C(N)=S)[nH]nc2n1
inactive: [1] 23.3% | [2] 20.9% | [3] 47% | [4] 19.7% | [5] 18.6% | [6] 23.6%

CC(=O)Oc1cc(C(F)(F)F)ccc1C(=O)OC1(C)OC(=O)c2ccc(C(F)(F)F)cc2O1 (stereo unspecified)
inactive: [1] -34.1% | [2] -12.9% | [3] -21.4% | [4] -2.85% | [5] -13.9% | [6] -16.9%

COCC(C)OC(=O)c1ccccc1 (stereo unspecified)
inactive: [1] 23.8% | [2] -0.8% | [3] -9.9% | [4] -23.4% | [5] -14.9% | [6] 31.9%

COc1ccc(NC(=O)C/C(C)=C2/C(=O)NN(c3ccccc3)C2=O)cc1
inactive: [1] 33.5% | [2] 15.2% | [3] 39.9% | [4] 4.5% | [5] 19.1% | [6] 41.1%

Cc1ccc(/C=C/C(=N/NC(=O)c2ccccc2)C(C)CN(C)C)cc1 (stereo unspecified)
inactive: [1] 6.6% | [2] 5.65% | [3] 6.45% | [4] -11.2% | [5] 0.25% | [6] 12.9%

C[C@@H]1O[C@]2(O)[C@@H]3CCCN3S(=O)(=O)CCN2C1=O
inactive: [1] 2.1% | [2] -21.6% | [3] -16.9% | [4] 17.7% | [5] -11.3% | [6] -17.1%

CCCOC(=O)c1ccccc1C=O
inactive: [1] -12.1% | [2] -3.5% | [3] -18.6% | [4] -49.9% | [5] -10.3% | [6] 23.4%

COc1cc2c(c(O)c1OC)C(=O)[C@@H]1CCC(=O)N1C2c1ccccc1 (stereo partly specified)
inactive: [1] 19.1% | [2] 2.7% | [3] 19.4% | [4] 13.1% | [5] 11.3% | [6] -18.4%

CC1(C)C2CC(=O)C1(C)C(OCc1ccccc1)C2 (stereo unspecified)
inactive: [1] -21.2% | [2] 12.6% | [3] 6.1% | [4] 22.1% | [5] -18.1% | [6] 5.1%

CCN(CC)CCCNc1ccc(-c2cc(OC)cc3cccnc23)cc1
inactive: [1] -5.95% | [2] -17.1% | [3] -0.05% | [4] -14.1% | [5] 6% | [6] 4.4%

CCC(=O)CC(C)=O.CCC(=O)CC(C)=O.[Cu]
inactive: [1] -10.3% | [2] 19.4% | [3] 5.5% | [4] -31% | [5] -2.2% | [6] 14.2%

NCCN1C(=O)c2ccccc2C1(O)c1ccc(Cl)cc1 (stereo unspecified)
inactive: [1] -6.25% | [2] -35.4% | [3] -7% | [4] -4.6% | [5] -14.9% | [6] -0.65%

CCCCCCCCCCCCCCCCCCN(C)CC(COC)OP(=O)([O-])OCC[N+](C)(C)C (stereo unspecified)
inactive: [1] 22.6% | [2] 14.3% | [3] 15.1% | [4] -3.45% | [5] 0.25% | [6] 24.9%

COc1ccc(C2ON(c3ccccc3)CC=C2C)cc1 (stereo unspecified)
inactive: [1] 36% | [2] -3.2% | [3] 5.55% | [4] 13.1% | [5] 19.4% | [6] 13.1%

Nc1nc(SCc2ccccc2)c2ncn(C3CC(O)C(CO)O3)c2n1 (stereo unspecified)
inactive: [1] 0.05% | [2] -1.2% | [3] 3.1% | [4] -99.5% | [5] -1.45% | [6] -6.15%

CCCC(C)C(O)C(C)C (stereo unspecified)
inactive: [1] 1.25% | [2] -19.8% | [3] -5.1% | [4] 3.6% | [5] 8.7% | [6] -18.7%

O=C(O)CCC(=O)NNC(=O)CCC(=O)O
inactive: [1] 16.2% | [2] -2.45% | [3] 4.15% | [4] -8.45% | [5] 14.3% | [6] -22.4%

CCCCCCCCC(=O)OCC(=O)N(C)C
inactive: [1] 15.6% | [2] 8.8% | [3] 6.35% | [4] 13.3% | [5] 2.9% | [6] 9.4%

Cc1n[nH]c(=S)[nH]c1=S
inactive: [1] -14.3% | [2] -5.1% | [3] 9.4% | [4] -42.1% | [5] -23.2% | [6] 14.4%

CC(C)CCCC(C)C1CCC2C3CC=C4CC(OP(=O)(N5CC5)N5CC5)CCC4(C)C3CCC12C (stereo unspecified)
inactive: [1] 26.8% | [2] 1.4% | [3] 11.4% | [4] 19.3% | [5] -4.1% | [6] 12.2%

CN(C)c1ncnc2c1ncn2C1OC(CO)C(O)C1O (stereo unspecified)
inactive: [1] 14.2% | [2] 20% | [3] 4% | [4] -34.4% | [5] 18.1% | [6] 24.5%

N=C(N)SCC(O)C(O)CSC(=N)N (stereo unspecified)
inactive: [1] 0.3% | [2] 4.4% | [3] -0.95% | [4] -30.1% | [5] -6.45% | [6] -1.5%

C/C(=C\c1ccccc1)C(=O)C1C(c2ccccc2)CC(=O)C(C)C1c1ccccc1 (stereo unspecified)
inactive: [1] -3.65% | [2] -11.7% | [3] -27.3% | [4] -36.5% | [5] -0.5% | [6] 2.35%

NCCCCCCN1CCN(c2cccc(Cl)c2)CC1
inactive: [1] 14.2% | [2] 21.9% | [3] 14.8% | [4] 7.55% | [5] 13.8% | [6] -13.4%

Cc1cc(C(=O)N/N=C/c2cc(Cl)cc(Cl)c2O)c2cc(Br)ccc2n1
inactive: [1] 61.5% | [2] 25.4% | [3] 54% | [4] 15.9% | [5] -0.2% | [6] 45%

CC(C)CNC(=S)N/N=C/c1ccc(N)cc1
inactive: [1] 31.6% | [2] 13.7% | [3] 3% | [4] 27.8% | [5] 6% | [6] -1.1%

CN(C)CCC(C(N)=O)c1ccccc1 (stereo unspecified)
inactive: [1] 36.1% | [2] -1.7% | [3] -3.7% | [4] 38.9% | [5] -5.85% | [6] 18.1%

CC(NC(=O)C(=O)c1ccccc1)c1ccccc1 (stereo unspecified)
inactive: [1] 10.4% | [2] -2.95% | [3] -13.6% | [4] 20.1% | [5] 27.4% | [6] -12.2%

C=C(C)C(=O)Nc1ccc(NS(=O)(=O)c2ccc(C(C)CC)cc2)c(O)c1 (stereo unspecified)
inactive: [1] 9.3% | [2] -8.7% | [3] 18.1% | [4] 35.5% | [5] 14.9% | [6] 1.2%

CCOC(=O)CN(c1scc(-c2ccccc2)c1C(=O)OCC)S(=O)(=O)c1ccc(C)cc1
inactive: [1] -15.7% | [2] -28.6% | [3] 0.05% | [4] -57.6% | [5] -2.7% | [6] 0.85%

Cc1cc2c(C(C)C)c(O)c(O)c(C=Nc3ccc4ccccc4c3)c2c(O)c1-c1c(C)cc2c(C(C)C)c(O)c(O)c(C=Nc3ccc4ccccc4c3)c2c1O
inactive: [1] 7.3% | [2] -5.2% | [3] -6.15% | [4] -42.1% | [5] -4.6% | [6] 1.2%

O=[N+]([O-])c1cc2c(c([N+](=O)[O-])c1)Nc1cc(Cl)ccc1O2
inactive: [1] 1.6% | [2] 19.8% | [3] 17.6% | [4] 11.8% | [5] 4.4% | [6] 26.9%

CCN(CC)CCSC(=O)c1ccc([N+](=O)[O-])cc1
inactive: [1] 20.1% | [2] 7.7% | [3] 15.6% | [4] 19.8% | [5] 38.5% | [6] 8.1%

c1ccc(CN2COc3c(ccc4c5c(ccc34)CN(Cc3ccccc3)CO5)C2)cc1
inactive: [1] 5% | [2] -10.4% | [3] -37.5% | [4] -14.1% | [5] -19.9% | [6] -9.15%

CC(=O)NCC1CCCO1 (stereo unspecified)
inactive: [1] 2.65% | [2] -18.6% | [3] -20.4% | [4] 3.85% | [5] 3.75% | [6] -5.9%

COC(=O)Nc1nc2ccc(SC)cc2c(=O)[nH]1
inactive: [1] -9.55% | [2] -5.55% | [3] 3.2% | [4] 6.45% | [5] -17.8% | [6] -29.6%

C[N+]1=C(/C=C/Nc2ccc(Cl)cc2)C(C)(C)c2ccccc21
inactive: [1] -2.35% | [2] 6.2% | [3] -10.4% | [4] -2.55% | [5] -1.8% | [6] 9.5%

CCOC(=O)CCN(CC1CC=CCC1)c1cc(O)c2c(c1O)C(=O)c1ccccc1C2=O (stereo unspecified)
inactive: [1] -70.6% | [2] -4.75% | [3] -21.5% | [4] -2.55% | [5] 2% | [6] -9.85%

CCCC(=O)C(O)CCC (stereo unspecified)
inactive: [1] -20.5% | [2] -16.7% | [3] -2.6% | [4] -47.9% | [5] 1.65% | [6] -26.1%

c1ccc2c(c1)NC(N1CCCCC1)=Nc1ncncc1-2
inactive: [1] 14.8% | [2] -8.15% | [3] 7.75% | [4] -15.1% | [5] -1.7% | [6] 2%
